Many of the other results were omitted from the sample, so hits are more common in it than they were.
CBX7 inh: CBX7 chromodomain binding inhibitors, primary screen, biochemical, AlphaScreen; Chromobox protein homolog 7 (Homo sapiens), O95931; AlphaScreen His6-CBX7 / biotin-H3K27me3 peptide binding; stronger effect = lower value; normalised signal (fraction of DMSO) (no concentration beside the values); 66,000 compounds, 1.1% hits; in the data active = normalised signal below about 0.5
Target sequence (O95931 whole entry, looked up): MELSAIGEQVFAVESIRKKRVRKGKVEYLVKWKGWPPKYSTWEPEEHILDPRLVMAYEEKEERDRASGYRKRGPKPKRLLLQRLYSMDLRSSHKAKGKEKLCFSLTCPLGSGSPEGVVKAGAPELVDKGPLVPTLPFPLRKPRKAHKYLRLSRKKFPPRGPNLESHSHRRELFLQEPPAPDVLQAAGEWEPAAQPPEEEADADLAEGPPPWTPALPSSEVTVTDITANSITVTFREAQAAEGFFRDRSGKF
A number is an active result; i = inactive; ! = a repeat was not active.

SMILES	CBX7 inh
CCCC(CCC)C(=O)Nc1ccc2c(c1)Nc1ccccc1CC2	i
CCN(CCCNC(=O)C1CC(=O)N(CCc2ccccc2)C1)c1cccc(C)c1 (stereo not given)	i
COc1ccc(-c2noc(-c3cc(-c4ccccc4)nc4ccccc34)n2)cc1	i
CCCCN(CCCC)S(=O)(=O)c1ccc(C(=O)Nc2nnc(-c3cccs3)o2)cc1	i
O=C(CCN1C(=O)COc2ccccc21)NC1CCCCCCC1	i
COCCCNC(=O)c1cc(Nc2cc(C)cc(C)c2)nc2ccccc12	i
COc1ccc(C)cc1S(=O)(=O)NCCc1c(C)[nH]c2ccc(F)cc12	i
O=C(Nc1ccccn1)c1nc[nH]c1C(=O)O	0.3
CCCCN(CCCNC(=O)C1CC(=O)N(CCc2ccccc2)C1)c1ccccc1 (stereo not given)	0.5
CCn1cnc2cc(NCc3ccccc3Cl)ccc21	i
Cc1ccc(S(=O)(=O)N(C)c2cccc3cccnc23)cc1	i
Cc1cccc2nc(-c3ccsc3)c(Nc3ccc4c(c3)OCCO4)n12	i
O=C(Cn1cc2c(n1)CCCC2)N1CCN(Cc2ccccc2)CC1	i
COc1ccc(OCC(=O)Nc2ccc(-c3nc4ccccc4s3)cc2)cc1	i
Cc1ccc(S(=O)(=O)c2nc(-c3ccccc3F)oc2N2CCCCC2)cc1	0.48
Nc1ccc(-c2ccc(-c3cnc4ccccc4n3)cc2)cc1	0.15
COC(=O)c1c[nH]n2c(NCCc3ccccc3)c(-c3ccc(F)cc3)nc12	i
CCCCN1C(=O)C(O)(CC(=O)c2ccc(C(C)C)cc2)c2cc(Br)ccc21 (stereo not given)	i
COc1cccc(-c2cc(C(=O)O)c3ccccc3n2)c1	i
CN(C)CCCN1C(=O)CCn2c(-c3ccccc3)c(-c3ccccc3)c3cccc1c32	0.49
CCCCCCCCCCCCNC(=O)C(=O)Nc1nccs1	i
Clc1ccc(Nc2c(-c3ccccn3)nc3cnccn23)cc1	i
COc1ccc(Cl)cc1NC(=O)CCNS(=O)(=O)c1ccc2c(c1)CCC(=O)N2	i
Cc1cccc2nc(COc3ccc(Cl)cc3)cn12	i
CCOC(=O)N1CCC(NC(=O)c2cccc3c2C(=O)N(c2ccc(OC)cc2)C3)CC1	0.47
SMILES	CBX7 inh
Cc1cccc2nc(-c3ccc(Cl)cc3)c(Nc3ccc4c(c3)OCO4)n12	i
COc1cc(Cl)c(S(=O)(=O)NCCc2c(C)[nH]c3ccc(C)cc23)cc1Cl	i
COC(=O)c1c[nH]n2c(NC3CCC(C)CC3)c(-c3ccc(OC)c(OC)c3)nc12 (stereo not given)	0.27
COc1ccc(Cc2noc(/C=C/c3ccc(C)cc3)n2)cc1OC	i
Cc1cccc(C)c1NC(=O)C1(N(C)C(=O)c2ccc3ccccc3n2)CCCC1	i
Cc1cc(Cl)ccc1OCCCC(=O)N1c2ccc(F)cc2CCC1C (stereo not given)	i
COc1ccc(OCC(O)CN2CCCCCC2)cc1 (stereo not given)	i
Cc1cc2ncn(CC(O)COc3ccccc3C)c2cc1C (stereo not given)	0.17
COc1cccc(-c2nnc(NC(=O)c3ccc(S(=O)(=O)N(C)C)cc3)o2)c1	0.23
COc1ccc(Cl)cc1S(=O)(=O)NCCc1c(C)[nH]c2ccc(F)cc12	i
O=C1CN(C(=O)c2cccc(Cl)c2)C(c2ccccc2)c2cc(Br)ccc2N1 (stereo not given)	i
O=C(CSc1nnc2c(n1)[nH]c1ccccc12)N(CCO)CCO	i
Cc1ccc(-c2nc3cc(Br)c(C)c(C)c3nc2-c2ccc(C)cc2)cc1	i
COc1ccc(NC(=O)C(=O)NCCc2ccccc2)cc1OC	i
CCCCN(C)S(=O)(=O)c1ccc2c(c1)CCN2C(=O)C1CC1	i
CCN1CCN(CCCNC(=O)Cn2nc(Cc3cccnc3)c3ccccc3c2=O)CC1	i
CCCCn1cnc2cc(NCc3ccccc3OCC)ccc21	0.19
COc1ccc(OC)c(NC(=O)Cn2cnc3c(nnn3Cc3ccc(F)cc3)c2=O)c1	i
CCn1cnc2cc(NCc3ccc(OC)cc3OC)ccc21	i
COCCN(CCOC)S(=O)(=O)c1ccc(C(=O)Nc2nnc(-c3cccc(OC)c3)o2)cc1	i
Cc1cccn2c(Nc3ccc(C(C)C)cc3)c(-c3ccccn3)nc12	0.26
COCCN(CCOC)S(=O)(=O)c1ccc(C(=O)Nc2nnc(-c3ccc(OC)cc3)o2)cc1	i
COc1cccc(Nc2nc(-c3ccccc3)cs2)c1	i
Cc1ccc(Nc2nnc(C(C)(C)C)c(=O)[nH]2)cc1	i
Cc1ccccc1NCc1nc2ccccc2n1Cc1ccccc1	0.42
SMILES	CBX7 inh
COc1ccc(NC(=O)CSc2nccn2-c2cccc(Cl)c2)cc1	i
Cc1nc2sc(C(c3ccc(F)cc3)N3CCN(c4ccccc4F)CC3)c(O)n2n1 (stereo not given)	i
Cc1nc2cc(C(=O)NCc3ccccn3)ccc2n1-c1ccc(Br)cc1	i
CC1CCN(c2nc(-c3ccccc3O)nc3ccccc23)CC1	i
COC(=O)c1c(NC(=O)c2ccc(S(=O)(=O)N(C)C)cc2)sc2c1CCN(C)C2	i
Cc1ccc(Nc2c(-c3ccc(N4CCOCC4)cc3)nc3ccccn23)cc1	i
COc1ccc(Cc2noc(-c3cc(-c4ccncc4)nc4ccccc34)n2)cc1	0.49
Cc1ccccc1Nc1c(-c2cccc(Cl)c2)nc2ccc(Cl)cn12	i
Cn1c(C(=O)N2CCC(C(=O)NCCCN3CCCCCC3)CC2)cc2sccc21	i
CCCCn1cnc2cc(NCc3cccc(Br)c3)ccc21	0.25
COc1ccc(Nc2nc(-c3ccccc3Cl)nc3ccccc23)cc1	i
CCCCn1c(C2CC(=O)N(c3ccc(C)c(Cl)c3)C2)nc2ccccc21 (stereo not given)	i
Cc1ccc2c(c1)Oc1cc([N+](=O)[O-])cc(Oc3ccc(Cl)cc3)c1C(=O)N2	0.2
COc1ccc(OC)c(NC2c3ccccc3C(=O)N2c2ccccn2)c1 (stereo not given)	i
COc1ccc(N2Cc3cccc(C(=O)NC4CCCCCC4)c3C2=O)cc1	i
Cc1cc(C)cc(NC(=O)C2CCN(Cc3cnn(-c4ccccc4)c3-n3cccc3)CC2)c1	i
Cc1ccc(Cl)cc1NC(=O)Nc1ccc2c(c1)N(C)C(=O)CS2	i
Clc1ccccc1CN1C2=NCCN2c2ccccc21	i
Cc1cc(Nc2cccc(C(F)(F)F)c2)c2ccccc2n1	i
COc1ccc2c(c1)c(CC(=O)N1CCC(C(N)=O)CC1)c(C)n2C(=O)c1ccc(Cl)cc1	i
COc1ccc(-c2nc3cnccn3c2Nc2c(C)cccc2C)cc1	i
CCN(CC)S(=O)(=O)c1ccc2c(c1)N(CC(=O)Nc1ccccc1C)C(=O)CS2	i
CCCCNC(=O)c1ccc2c(c1)N=C(C)c1cc(Br)ccc1S2	i
CC(C)(C)n1cnc2cc(NCc3cccc(Br)c3)ccc21	i
CC1CCc2cc(F)ccc2N1C(=O)CCCN1C(=O)c2cccnc2C1=O (stereo not given)	0.47
CCOC(=O)Cn1c(=O)n(Cc2ccccc2Cl)c(=O)c2cccnc21	i
COc1ccc(-c2nnc(NC(=O)c3ccc(S(=O)(=O)N4CCOCC4)cc3)o2)c(OC)c1	i
